From the supplement of paper PMC6555819

These sequences were tested on FXR:RXRa (NR concentration 270 nM, RXRa partner concentration 90 nM) (assay: PBM binding z-score (relative to random genomic background probes); higher = stronger binding; sequences stand for … in GC…GCGATTGACAGCGTAGAATGAAGG).
Procedure, shortened: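 On custom Agilent 4×180K arrays, double-stranded probes with 34-nt variable regions carried direct-repeat seeds, single-nucleotide variants, half-site ablations or random human genomic background. Ligand-free nuclear receptor dimers were applied for 1 h, and binding was read with antibodies against each partner (one per run). Binding z-scores come from regression-normalized fluorescence, with the random background probes as reference.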
TTACCAACGTGAAAGGTCGTTGATGCACGCCTTG was tested, and the PBM binding z-score was 1.28. CCTACTGCGCCACGAAAGGTCATTGATTCAGTGA gave a PBM binding z-score of 3.86. TCATATAGGTAAACGTGAAAGTCGAACGATATGA showed a PBM binding z-score of 0.211. GGAACGAGGGCAAAGTTGATAGCATCTGTCGACG showed a PBM binding z-score of 1.45. CCTAGCAGGCCAATCTGGGTGACTCAAGGCTTGA showed a PBM binding z-score of -0.438. With TCTGCTGGGTCAGTTGGTCAGCTAACGAGCTGCC the PBM binding z-score was 0.384. With CCTACTAGGTCATGGTCAGCTAATCTACAGTATG the PBM binding z-score was 3.8. TCTGTTAGTTGAAGGGCAACCGACGAGTCCGTTT gave a PBM binding z-score of 0.758. Sequence TCGGCTAGGTCAACGATGGTCAGCTAATCTGCTA has a PBM binding z-score of 3.23. AGAATGAGGTTAATAAGATCAGGGAATTGCGGTC was tested, and the PBM binding z-score was 1.38. AGAACGAGGGCAATGAGTTGATAGTACGGGTGGC gave a PBM binding z-score of 0.224. AGTCAAAGTTCATCTAGGGAACGTAAGATATGCT was tested, and the PBM binding z-score was 6.67. ATAACGAGGGCACGCTGAGTTGATAGCAGAGTAG was tested, and the PBM binding z-score was 0.657. For ATCTGTAGGTAACCAAGTTCAGTGAATGCCGAAC, the PBM binding z-score was 0.276. AGAACGAGGGCACGCTGAGTTGAGAGCAGAGTAG was tested, and the PBM binding z-score was 1.03. CTCGAAAGGTCGTGCTGAGGTGAGTATACCAAAC showed a PBM binding z-score of 4.89. Work on CAAACTAGGTCCAGAGGTCAAAGTCCGCTTCCCG yielded a PBM binding z-score of 4.77. Sequence CGTCCAAGGTCAAAGGTCAGTGACGAGATGACGG has a PBM binding z-score of 8.29. GGAACGAGGGCAAAGTTGATAGAATCTGTCGACG was tested, and the PBM binding z-score was 1.44. Sequence TCTTGTAGATCAATAGAGGATAAGAAAGTGCGCT has a PBM binding z-score of 0.574. Work on CGAACCAGGTCAAGGACAGTGAATCTCCGCACGC yielded a PBM binding z-score of 4.75. CCGGCTAGGTCATGGTCAGCTAATCTACAGTATG was tested, and the PBM binding z-score was 3.61. ATACCAAGGTGCTCGTGAGGTCGTTGATACTAAC showed a PBM binding z-score of 0.689. CCAACTAGGTCAAGGACAGTGAATCTCCGCACGC gave a PBM binding z-score of 3.25. Work on GTAACGAGGGCAAGTTGATAGCAGAGTTTGATGG yielded a PBM binding z-score of 0.832. With TCTGCTAGGTCAGTTGGACAGCTAACGAGCTGCC the PBM binding z-score was 0.721. AGTCAAAGCTCAGGACGAGGTAACGTAAAGCACG gave a PBM binding z-score of -0.244. ACGTACGGGTCAACGAGGTTATAGCACGCGTATA gave a PBM binding z-score of 7. CCTTACGGGTCACTGACAGGTTAGAGCATTTGGA gave a PBM binding z-score of 5.51. Work on CGAACTAGGTCATCCAGGACAGTCAATACATTGA yielded a PBM binding z-score of 4.68. CAAACTAGGCCAAAGGTCAAAGTCGAGCCAACCA gave a PBM binding z-score of 6.1. CGTCCAAGGTCAATGTCAGTGAAAGAGACTCGAA showed a PBM binding z-score of 6.7. For TCTATTACTTGAAGGGCAACCGACGAGTCCGTTT, the PBM binding z-score was 0.851. In the case of TCTTGTAGATCAACAGGAGGTTAAGAACGATCGA, the PBM binding z-score is reported as 0.185. For TCATATAGGTAAATGCTAGGTGAAAGTCCGATCT, the PBM binding z-score was 1.23. Work on TCTAGTTGGTCACGGAGGTCACACAAGACGGGTA yielded a PBM binding z-score of 3.16. In the case of CGAACTAGGTCATCCAAGACAGTGAATACATTGA, the PBM binding z-score is reported as 4.2. With TCTTATAGATCAACAGGAGGTTAAGAAAGATCGA the PBM binding z-score was 0.826. Work on CGAACTAGGTCAGAACAGGAAAGTGAAGGATGAT yielded a PBM binding z-score of 0.901. ATATGTAGGTTATCGCGTCATTCAGTTTGCGCAT showed a PBM binding z-score of 0.694.
